Laboratory results as given in PubChem BioAssay (NCATS).
Results filed as inconclusive are left out. Active and inactive are the calls of the source. The call rests on the fitted dose curve; in most records, active means well fitted curve in the direction sought with a large enough effect; inconclusive means small, poorly fitted or top-dose-only effect, or another doubt; inactive means no such curve, though single readings can be large; an effect the other way counts as inactive or inconclusive.

Assays:
C33A = experiment: Primary qHTS to identify gynecologic anti-cancer compounds using libraries of approved drugs and bioactive compounds (AID 1345084); details: Gynecologic cancer cell panel viability, ATPlite luminescence, 48 h; series mostly up to 57.5 µM; further: nearly all actives have a fitted effect of over 55% in size
Procedure, shortened: (§1)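 Cells, 1,000 per well, were allowed to settle for 16 h at 37 C before compound addition. Five concentrations were tested for 48 h, and viability was read by ATPlite luminescence after 15 min at room temperature.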

CAOV3 = experiment: as above; details: Gynecologic cancer cell panel viability, ATPlite luminescence, 48 h; series mostly up to 57.5 µM
Procedure, shortened: as §1

CASKI = experiment: as above; details: Gynecologic cancer cell panel viability, ATPlite luminescence, 48 h; series mostly up to 57.5 µM
Procedure, shortened: as §1

Es-2 = experiment: as above; details: Gynecologic cancer cell panel viability, ATPlite luminescence, 48 h; series mostly up to 57.5 µM
Procedure, shortened: as §1

HeLa = experiment: as above; details: Gynecologic cancer cell panel viability, ATPlite luminescence, 48 h; series mostly up to 57.5 µM
Procedure, shortened: as §1

Hek293T = experiment: as above; details: Gynecologic cancer cell panel viability, ATPlite luminescence, 48 h, control line for the selectivity index; series mostly up to 57.5 µM
Procedure, shortened: as §1

OV90 = experiment: as above; details: Gynecologic cancer cell panel viability, ATPlite luminescence, 48 h; series mostly up to 57.5 µM
Procedure, shortened: as §1

SKOV3 = experiment: as above; details: Gynecologic cancer cell panel viability, ATPlite luminescence, 48 h; series mostly up to 57.5 µM
Procedure, shortened: as §1

Tov112D = experiment: as above; details: Gynecologic cancer cell panel viability, ATPlite luminescence, 48 h; series mostly up to 57.5 µM
Procedure, shortened: as §1

[1] = qHTS assay to identify inhibitors of the type 1 interferon - major histocompatibility complex class I in skeletal muscle: Counter screen cell viability and HiBit confirmation (AID 1347412); details: iHSKM muscle cells + IFN-b, HiBiT or CellTiter-Glo, 24 h; for activity change, negative = inhibition: at 45.9 µM (top of the series); on all read-outs here: nearly all actives have a fitted effect of over 60% in size
Procedure, shortened: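 Human myoblast knock-in line, 4.0 ng/ml IFN-beta stimulation, 24 h compound treatment. Endpoints: HiBiT lytic luminescence (HLA-B level) and CellTiter Glo (ATP). Dosing 12 concentrations, 3-fold steps, 46 uM highest final.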

JEG-3 = experiment: Primary qHTS to identify gynecologic anti-cancer compounds using libraries of approved drugs and bioactive compounds (AID 1345084); details: Gynecologic cancer cell panel viability, ATPlite luminescence, 48 h; series mostly up to 57.5 µM; further: nearly all actives have a fitted effect of over 55% in size
Procedure, shortened: as §1

PA-1 = experiment: as above; details: Gynecologic cancer cell panel viability, ATPlite luminescence, 48 h; series mostly up to 57.5 µM
Procedure, shortened: as §1

Tov-21-G = experiment: as above; details: Gynecologic cancer cell panel viability, ATPlite luminescence, 48 h; series mostly up to 57.5 µM
Procedure, shortened: as §1
On the % scale 0 is the no-effect control and ±100 the full control effect; potency means the concentration at half of the fitted maximal effect.

CCOc1cc(C(=O)N2CCC(N3CCN(C)CC3)CC2)ccc1Nc1ncc2c(n1)N(C1CCCC1)c1ccccc1C(=O)N2C
active: Potency (CAOV3) 31.6 µM | Potency (SKOV3) 35.5 µM | Potency ([1]; HiBiT) 12.5 µM
inactive: Potency (C33A) | Potency (CASKI) | Potency (Es-2) | Potency (HeLa) | Potency (Hek293T) | Potency (OV90) | Potency (Tov112D) | activity change, negative = inhibition ([1]; Viability) -25.1%

Cc1nc([C@](C)(O)CO)sc1-c1cnc(N)c(O[C@H](C)c2cc(F)ccc2-n2nccn2)c1
active: Potency (HeLa) 8.91 µM | Potency (PA-1) 11.2 µM
inactive: Potency (C33A) | Potency (CAOV3) | Potency (CASKI) | Potency (Es-2) | Potency (JEG-3) | Potency (SKOV3) | Potency (Tov112D)

COC(=O)C1=CO[C@@H](O[C@@H]2O[C@H](CO)[C@@H](O)[C@H](O)[C@H]2O)[C@@H]2C(COC(C)=O)=C[C@H](O)[C@H]12
inactive: Potency (C33A) | Potency (CAOV3) | Potency (CASKI) | Potency (Es-2) | Potency (HeLa) | Potency (Hek293T) | Potency (JEG-3) | Potency (PA-1) | Potency (Tov-21-G) | Potency (Tov112D)

Cc1ccc(S(=O)(=O)n2ccc(-c3c(-c4ccc(Cl)cc4)noc3C)n2)cc1
inactive: Potency (CAOV3) | Potency (CASKI) | Potency (Es-2) | Potency (HeLa) | Potency (Hek293T) | Potency (OV90) | Potency (PA-1)
active: Potency (C33A) 8.91 µM

CC1(C)CC2C(C1)C(C)(O)C13CC1(COC3=O)C2O (centres undefined)
inactive: Potency (C33A) | Potency (CAOV3) | Potency (CASKI) | Potency (Es-2) | Potency (HeLa) | Potency (Hek293T) | Potency (OV90) | Potency (PA-1) | Potency (SKOV3) | Potency (Tov-21-G) | Potency (Tov112D)

Cc1cc(N2CCN([C@@H]3CN[C@H](C(=O)N4CCSC4)C3)CC2)n(-c2ccccc2)n1
inactive: Potency (C33A) | Potency (CAOV3) | Potency (CASKI) | Potency (Es-2) | Potency (HeLa) | Potency (Hek293T) | Potency (OV90) | Potency (Tov-21-G) | Potency (Tov112D)

Cc1c[nH]c2nccc(Oc3c(F)cc(Nc4cc(Cl)nc(N)n4)cc3F)c12
inactive: Potency (C33A) | Potency (CAOV3) | Potency (CASKI) | Potency (OV90)
active: Potency (Es-2) 12.6 µM | Potency (HeLa) 7.94 µM | Potency (Tov112D) 7.94 µM

C[C@H]1Oc2cc(cnc2N)-c2c(nn(C)c2C#N)CN(C)C(=O)c2ccc(F)cc21
inactive: Potency (C33A) | Potency (CAOV3) | Potency (CASKI) | Potency (Es-2) | Potency (HeLa) | Potency (Hek293T) | Potency (JEG-3) | Potency (Tov112D) | activity change, negative = inhibition ([1]; HiBiT) -24.3% | activity change, negative = inhibition ([1]; Viability) -27.7%

COc1ccc([C@@]2(O)c3c(ccc(CC=C(C)C)c3O)NC(=O)[C@@H]2OC)cc1
inactive: Potency (C33A) | Potency (CAOV3) | Potency (CASKI) | Potency (Es-2) | Potency (HeLa) | Potency (Hek293T) | Potency (OV90) | Potency (PA-1) | Potency (SKOV3) | Potency (Tov-21-G) | Potency (Tov112D)

CC(=O)O[C@@H]1[C@H](O)[C@@H](O[C@@H]2O[C@@H](C)[C@H](O[C@@H]3OC[C@@H](O)[C@H](O[C@@H]4OC[C@@H](O)[C@H](O)[C@H]4O)[C@H]3O)[C@@H](O[C@@H]3O[C@H](CO)[C@@H](O)[C@H](O)[C@H]3O)[C@H]2O)[C@H](OC(=O)[C@]23CCC(C)(C)C[C@H]2C2=CCC4[C@@]5(C)CC[C@H](O[C@@H]6O[C@H](C(=O)O)[C@@H](O)[C@H](O[C@@H]7OC[C@@H](O)[C@H](O)[C@H]7O)[C@H]6O[C@@H]6O[C@H](CO)[C@H](O)[C@H](O)[C@H]6O)[C@@](C)(C=O)C5CC[C@@]4(C)[C@]2(C)CC3)O[C@@H]1C (some centres undefined)
inactive: activity change, negative = cytotoxicity (C33A) 0.359% [at 6.55 µM] | activity change, negative = cytotoxicity (CAOV3) 19.4% [at 6.55 µM] | activity change, negative = cytotoxicity (CASKI) -13.6% [at 6.55 µM] | activity change, negative = cytotoxicity (Es-2) -2.98% [at 6.55 µM] | activity change, negative = cytotoxicity (HeLa) 2.25% [at 6.55 µM] | activity change, negative = cytotoxicity (Hek293T) -2.1% [at 6.55 µM] | activity change, negative = cytotoxicity (JEG-3) -8.94% [at 6.55 µM] | activity change, negative = cytotoxicity (PA-1) -3.62% [at 6.55 µM] | activity change, negative = cytotoxicity (Tov-21-G) -5.86% [at 6.55 µM] | activity change, negative = cytotoxicity (Tov112D) 7.57% [at 6.55 µM]

COc1ncc2cc(C(=O)Nc3cc(C(=O)NCc4cccc(Cl)c4)ccc3Cl)c(=O)[nH]c2n1
inactive: Potency (C33A) | Potency (CAOV3) | Potency (CASKI) | Potency (Es-2) | Potency (Hek293T) | Potency (JEG-3) | Potency (OV90) | Potency (PA-1) | Potency (SKOV3)

COc1cc(OC)cc(C(=O)Nc2ccc(Cl)c(-c3nc4ccc(N(C)C)cc4[nH]3)c2)c1
inactive: Potency (C33A) | Potency (CAOV3) | Potency (CASKI) | Potency (Es-2) | Potency (HeLa) | Potency (JEG-3) | Potency (PA-1) | Potency (SKOV3) | Potency (Tov-21-G) | Potency (Tov112D)

CC1=C(CCC(C)CC(=O)O)[C@@]2(C)CCCC(C)(C)C2CC1=O (some centres undefined)
inactive: Potency (C33A) | Potency (CAOV3) | Potency (CASKI) | Potency (Es-2) | Potency (HeLa) | Potency (JEG-3) | Potency (OV90) | Potency (PA-1) | Potency (SKOV3) | Potency (Tov-21-G) | Potency (Tov112D)

FC(F)(F)c1cc(-c2ncn(/C=C\c3nnco3)n2)cc(C(F)(F)F)c1
active: Potency (Es-2) 3.16 µM
inactive: Potency (C33A) | Potency (CAOV3) | Potency (CASKI) | Potency (HeLa) | Potency (OV90) | Potency (SKOV3) | Potency (Tov-21-G) | Potency (Tov112D)

CS(=O)(=O)NCC1CCC(Nc2nc3c(s2)CCSc2ccccc2-3)CC1 (centres undefined)
inactive: Potency (C33A) | Potency (CAOV3) | Potency (CASKI) | Potency (Es-2) | Potency (HeLa) | Potency (Hek293T) | Potency (JEG-3) | Potency (Tov-21-G) | Potency (Tov112D)
